The source of these data is PubChem BioAssay (NCI).

“And” between values parts separate entries of the source, which are not always exact repeats. Identical values can stand only once. Compounds without any hit were thinned out: in the full panel of roughly 79,000, 15% have a hit. Unmarked numbers belong to inactive results. The source made the active and inactive calls. Rule as the data show it: active = growth inhibition above about 70%; inactive = the rest.

The nature of assay [1]: NCI Yeast Anticancer Drug Screen. Data for the rad50 strain (AID 155).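 Also: 0% = growth of vehicle-only cultures of the same strain.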 Particulars: S. cerevisiae rad50 strain growth inhibition; at 50.0 µM; stronger effect = higher value. In short, it runs like this:
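Inhibition values express reduced yeast growth in compound-treated cultures relative to vehicle-treated controls.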

A short description of assay [2]: NCI Yeast Anticancer Drug Screen. Data for the mec2-1 strain (AID 157). Particulars: S. cerevisiae mec2-1 strain, at 50.0 µM, stronger effect = higher value. In a few lines: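 Compounds were applied to mec2-1 yeast cells. Their growth was then compared with that of vehicle-treated cultures to give growth inhibition.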
Assay [3] is described as follows: NCI Yeast Anticancer Drug Screen. Data for the sgs1 mgt1 strain (AID 161).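 Also: 0% = growth of cultures given vehicle only.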 As to conditions: S. cerevisiae sgs1 mgt1 strain, at 50.0 µM, stronger effect = higher value. In a few lines: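 Percent growth inhibition was derived by comparing compound-exposed mutant yeast with vehicle-exposed cultures. The strain carries alterations in DNA damage repair.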
The nature of assay [4]: NCI Yeast Anticancer Drug Screen. Data for the cln2 rad14 strain (AID 165).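 Also: 0% = growth equal to vehicle treated cultures.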 As to conditions: S. cerevisiae cln2 rad14 strain, at 50.0 µM, stronger effect = higher value. In a few lines: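 Strain: cln2 rad14 yeast, altered in cell cycle control and DNA damage repair. Read-out: growth inhibition vs vehicle.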
Assay [5] in a line: NCI Yeast Anticancer Drug Screen. Data for the bub3 strain (AID 167). As to conditions: S. cerevisiae bub3 mutant strain, at 50.0 µM, stronger effect = higher value. In a few lines:
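Steps: expose the mutant yeast strain to compound; grow alongside vehicle-treated cultures; measure growth; express inhibition against the vehicle cultures.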

Assay [6] is described as follows: NCI Yeast Anticancer Drug Screen. Data for the mlh1 rad18 strain (AID 175). As to conditions: S. cerevisiae mlh1 rad18 strain growth inhibition; at 50.0 µM; stronger effect = higher value. In short, it runs like this:
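A repair-deficient yeast strain is exposed to test compound, and growth is scored relative to vehicle-treated controls.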

In the case of `CCC[CH2][Sn]([I])([CH2]I)[CH2]CCC`, the growth inhibition in assay [1] is 98.5% (active); in assay [2], 99.1% (active); in assay [3], 99% (active); in assay [4], 98.6% (active); in assay [5], 98.8% (active); in assay [6], 98.5% (active).
As for `CC1([N+](=O)[O-])COP(=O)(NCc2ccccc2)OC1` (stereo not drawn), the growth inhibition in assay [1] was 11.9%; in assay [2], -20.9%; in assay [3], -9.3%; in assay [4] it was -4.8%; in assay [5], 6.2%; in assay [6], 2.35%.
As for `CC(CCF)C(N)C(=O)O` (stereo not drawn), the growth inhibition in assay [1] was 1.8% and -0.7%; in assay [2], 28.9% and 5.4%; in assay [3], 28.9% and -9.4%; in assay [4], -0.8% and -0.2%; in assay [5], 43% and 20.7%; in assay [6] it was 19.5% and -7.8%.
In the case of `ClC1CC2OC(Cl)CC2O1` (stereo not drawn), the growth inhibition in assay [1] was 5.2%; in assay [2], 1.05%; in assay [3], -19.1%; in assay [4] it was -20.9%; in assay [5], 0.4%; in assay [6] it was 1.15%.
Take `CCCCN1CCC2(CC1)C(=O)NC(=S)NC2=O`: the growth inhibition in assay [1] was -12.4%; in assay [2] it was -2.5%; in assay [3] it was -3.65%; in assay [4] it was 4.65%; in assay [5], 6.25%; in assay [6], -22.3%.
On to `[Cl][Sn]([Cl])([c]1ccccc1)[c]1ccccc1.c1ccncc1`, for which the growth inhibition was 96.8% (active) in assay [1]; 98.8% (active) in assay [2]; 98.8% (active) in assay [3]; 97.5% (active) in assay [4]; 98.1% (active) in assay [5]; 97.7% (active) in assay [6].
As for `CC(N)CCc1ccccc1` (stereo not drawn), the growth inhibition in assay [1] is 2.7%; in assay [2], -19.9%; in assay [3], -1.15%; in assay [4], 24.7%; in assay [5] it was 3.6%; in assay [6], 12.4%.
Turning to `O=P(Cc1ccccc1)(Oc1ccccc1)Oc1ccccc1`, the growth inhibition was 89.8% (active) in assay [1]; 56.5% in assay [2]; 82.2% (active) in assay [3]; 24.8% in assay [4]; 40.1% in assay [5]; 74.8% (active) in assay [6].
As to `CC1c2[nH]c3ccccc3c2CCN1C` (stereo not drawn), the growth inhibition in assay [1] was 4.2%; in assay [2] it was -21.7%; in assay [3], 7.8%; in assay [4] it was 13.5%; in assay [5], -6.95%; in assay [6], 12.3%.
On to `Cn1c(=S)[nH]n(CCOc2ccccc2)c1=S`, for which the growth inhibition in assay [1] was -7.15%; in assay [2] it was -5.35%; in assay [3] it was -5.85%; in assay [4] it was -18.4%; in assay [5], 3.45%; in assay [6], -6.05%.
Regarding `Cc1nc([N+](=O)[O-])c([N+](=O)[O-])n1CC(O)CCl` (stereo not drawn), the growth inhibition in assay [1] is 3.85%; in assay [2], -12.4%; in assay [3] it was 4.2%; in assay [4] it was 14.9%; in assay [5], -28.1%; in assay [6], 20.4%.
Turning to `O=Cc1ccccc1O.[Pr]`, the growth inhibition in assay [1] is 29.1%; in assay [2] it was -24.4%; in assay [3] it was 37%; in assay [4], 8.4%; in assay [5], 24.4%; in assay [6], 28.6%.
For `O=C1CC2OCC=C3CN4CCC56c7ccccc7N1C5C2C3CC46O` (stereo not drawn), the growth inhibition is 25.3% in assay [1]; -21.2% in assay [2]; 6.1% in assay [3]; -1.2% in assay [4]; 30.7% in assay [5]; -62.1% in assay [6].
`COC(=O)C1C(O)CC2(O)CC(O)CC(O)C(O)CCC(O)CC(O)CC(=O)OC(C)C(C)C(O)C(C)/C=C/C=C/C=C/C=C/C=C/C=C/C=C/C(OC3OC(C)C(O)C(N)C3O)CC1O2` (stereo not drawn): the growth inhibition was -6.8% in assay [1]; 6.95% in assay [2]; -4.9% in assay [3]; 6.15% in assay [4]; 1.6% in assay [5]; -3.7% in assay [6].
In the case of `NC(Cc1ccccc1)c1ccccc1` (stereo not drawn) (tested in a mixture with another compound), the growth inhibition in assay [1] is 0.6%; in assay [2] it was -17.4%; in assay [3], -6.4%; in assay [4], 9.7%; in assay [5], 2.6%; in assay [6], 2.55%.
Regarding `CC(C)CC(NC=O)C(=O)NC(Cc1ccccc1)NC(=O)CNC(=O)C(C)NC(=O)C(N)Cc1ccc(O)cc1` (stereo not drawn), the growth inhibition in assay [1] is -17.3%; in assay [2], -9.9%; in assay [3] it was -0.9%; in assay [4] it was 15.4%; in assay [5] it was -5.15%; in assay [6], -6.45%.
With `CC12CCC3C(CCC4=CC(=O)CCC43C=O)C1CCC2Oc1ccccc1` (stereo not drawn), the growth inhibition in assay [1] is 20.7%; in assay [2], -9.7%; in assay [3] it was 25%; in assay [4] it was 23.6%; in assay [5], 12.4%; in assay [6] it was 25.6%.
On to `NNc1ncc[nH]1`, for which the growth inhibition is -0.05% in assay [1]; 1.2% in assay [2]; -9.2% in assay [3]; -1% in assay [4]; 12.8% in assay [5]; 4.55% in assay [6].
For the compound `NC1=NC(=O)C(c2ccccc2)(c2ccccc2)O1`, the growth inhibition in assay [1] was -1%; in assay [2], -8.6%; in assay [3], 5.95%; in assay [4], -0.65%; in assay [5] it was -19.3%; in assay [6] it was -4.15%.
For `c1ccc(C(NC2=NCCO2)c2ccccc2)cc1`, the growth inhibition in assay [1] is -19%; in assay [2], -33%; in assay [3] it was -60.8%; in assay [4], -21.5%; in assay [5], -17.2%; in assay [6] it was -45.8%.
On to `[Se]c1nc(N2CCOCC2)ncc1-c1ccccc1`, for which the growth inhibition in assay [1] is -18%; in assay [2], 0.5%; in assay [3] it was -17.2%; in assay [4] it was 0.5%; in assay [5] it was -3.3%; in assay [6], 9%.
`C/C(=N\N(C)C)C(CN1CCCCC1)C(c1ccccc1)c1c(O)c2ccccc2oc1=O` (stereo not drawn): the growth inhibition is -1.35% in assay [1]; -30.2% in assay [2]; -6.15% in assay [3]; 4.8% in assay [4]; 30.1% in assay [5]; -9% in assay [6].
Regarding `O=C(OCc1nc2ccccn2c1[N+](=O)[O-])N(CCCl)CCCl`, the growth inhibition in assay [1] is -42.6%; in assay [2], -21.5%; in assay [3], -35.6%; in assay [4] it was -10.8%; in assay [5] it was 16.9%; in assay [6] it was -46%.
For `COc1ccc(CCN(C)C(C)C2C3CC4CC(C3)CC2C4)cc1OC` (stereo not drawn), the growth inhibition in assay [1] is 35.5%; in assay [2], 11.3%; in assay [3] it was 19.2%; in assay [4], -16.4%; in assay [5] it was -1.1%; in assay [6], 17.9%.
In the case of `C=COC(=O)NC(C(=O)O)C(C)CC` (stereo not drawn), the growth inhibition in assay [1] is 43.1%; in assay [2], 18.6%; in assay [3] it was 44.4%; in assay [4], 24.9%; in assay [5] it was -5.35%; in assay [6] it was 34.9%.
Regarding `O=S1(=O)c2ccccc2-c2ccccc21`, the growth inhibition in assay [1] was -5%; in assay [2] it was -7.95%; in assay [3] it was -13.8%; in assay [4], -3.5%; in assay [5], -11.6%; in assay [6], 5.65%.
With `O=c1c2ccccc2oc2ccccc12` (tested in a mixture with another compound), the growth inhibition in assay [1] is 18.9%; in assay [2], 17.7%; in assay [3], 11.7%; in assay [4], 10.2%; in assay [5] it was 23.2%; in assay [6], 17.1%.
Regarding `Cc1ccc(C(=O)C2C(c3ccccc3)N2Cc2ccccc2)cc1` (stereo not drawn), the growth inhibition in assay [1] is 13.8%; in assay [2] it was 7.85%; in assay [3], 35.4%; in assay [4], -10.3%; in assay [5], 30.6%; in assay [6] it was 14.7%.
`[NH-]C(CCC(N)=O)C(=O)O.[NH-]C(CCC(N)=O)C(=O)O.[Zn+2]` (stereo not drawn): the growth inhibition in assay [1] was -23.1%; in assay [2], -22.9%; in assay [3] it was -27.1%; in assay [4], 13.3%; in assay [5] it was -26.6%; in assay [6], -38.2%.
With `C(#Cc1ccccc1)c1ccccc1.[C-]#[O+].[C-]#[O+].[C-]#[O+].[C-]#[O+].[C-]#[O+].[C-]#[O+].[Co].[Co]`, the growth inhibition in assay [1] was 42.4%; in assay [2], 28.1%; in assay [3], 42.4%; in assay [4], -3.55%; in assay [5] it was 5.2%; in assay [6], 53.2%.
`CNC(=O)Oc1ccccc1N`: the growth inhibition in assay [1] was -2.8%; in assay [2] it was -1.15%; in assay [3], -5.05%; in assay [4], 3.7%; in assay [5] it was -25.2%; in assay [6], -5.2%.
`CC(=O)[O-].N.N.N.N.[Co+3].[O-][Cl+3]([O-])([O-])[O-].[OH3+]`: the growth inhibition was -2.35% in assay [1]; 7.3% in assay [2]; -1.45% in assay [3]; 16.1% in assay [4]; 21.9% in assay [5]; 2.7% in assay [6].
Regarding `CSCCC(N)P(C)(=O)O` (stereo not drawn), the growth inhibition is -16.4% in assay [1]; -37.5% in assay [2]; -15.7% in assay [3]; 1.5% in assay [4]; -46.1% in assay [5]; -17.5% in assay [6].
Turning to `COC(=O)CNP(=O)(NCC(=O)OC)N(CCCl)CCCl`, the growth inhibition is -8.2% in assay [1]; -14.8% in assay [2]; -18.6% in assay [3]; 5.2% in assay [4]; -1.65% in assay [5]; 5.7% in assay [6].
For `O=C1CC(c2cccc(Br)c2)n2cccc21` (stereo not drawn), the growth inhibition in assay [1] is 9.9%; in assay [2] it was -1.1%; in assay [3] it was 9.95%; in assay [4] it was 37.5%; in assay [5], 13.8%; in assay [6], -5.7%.
As to `CNC(=O)Oc1cccc(N=CN(C)C)c1`, the growth inhibition in assay [1] is 7.65%; in assay [2] it was 1.05%; in assay [3] it was 0%; in assay [4], 9.9%; in assay [5] it was -20.4%; in assay [6], 16.7%.
Consider `CCOP(=S)(OCC)N(C)C(=O)Oc1cccc(C(C)C)c1`, for which the growth inhibition in assay [1] was 0.95%; in assay [2] it was -1.05%; in assay [3], 8.95%; in assay [4], -6.1%; in assay [5], -20.4%; in assay [6], 12.2%.
In the case of `C[CH2][Sn]1([CH2]C)[O]OC(c2ccccc2)[O]1` (stereo not drawn), the growth inhibition is 6.25% in assay [1]; 2.75% in assay [2]; 18.7% in assay [3]; -3.65% in assay [4]; 14.1% in assay [5]; 20.3% in assay [6].
